Screening results from PubChem.
Giardia FBPA inh: qHTS Assay for Inhibitors of Fructose-1,6-bisphosphate Aldolase from Giardia Lamblia; A8B2U2; purified Giardia FBPA; Potency, µM (series often up to 59.6 µM), for the others: at the top dose activity, negative = inhibition, actives largely listed as inhibitors; actives 0.71% (n = 290,000); AID 2451, 2010; also: potency is read from the fitted curve at half-maximal effect; % is scaled to controls: 0 for no effect and ±100 for the full control effect; nearly all actives have a fitted effect of over 55% in size
Target sequence (A8B2U2 whole entry, looked up): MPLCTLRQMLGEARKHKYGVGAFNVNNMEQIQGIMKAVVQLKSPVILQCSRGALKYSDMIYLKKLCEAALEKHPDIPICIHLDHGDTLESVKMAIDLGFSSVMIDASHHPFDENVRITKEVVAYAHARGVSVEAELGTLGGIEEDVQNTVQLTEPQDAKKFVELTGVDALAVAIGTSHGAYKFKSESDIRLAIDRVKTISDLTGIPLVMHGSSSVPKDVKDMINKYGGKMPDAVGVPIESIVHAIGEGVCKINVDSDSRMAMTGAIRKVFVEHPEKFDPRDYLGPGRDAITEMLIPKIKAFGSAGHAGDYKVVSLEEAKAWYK
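Giardia FBPA (40 nM reagent) was preincubated 10 min at RT with compound (up to 57.5 uM final), then substrate plus GAPDH/TPI/NAD/arsenate coupling system with diaphorase/resazurin was added; resorufin fluorescence (525/598 nm) was read after 20 min.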
Sm TGR inh: qHTS Assay for the Inhibitors of Schistosoma Mansoni Peroxiredoxins; Schistosoma mansoni thioredoxin glutathione reductase (TGR), Q962Y6; purified TGR, DTNB reduction, TNB absorbance 405 nm; Potency, µM (titrated, usually from 114 µM), for the others: top-dose activity change, negative = inhibition, hits mostly inhibitors; actives 3% (n = 360,000); also: potency is read from the fitted curve at half-maximal effect; % is scaled to controls: 0 for no effect and ±100 for the full control effect; nearly all actives have a fitted effect of over 60% in size
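Kinetic colorimetric format: TGR-catalysed, NADPH-driven DTNB reduction monitored via TNB absorbance. Enzyme dispensed at 20 nM; compound exposure 15 min at room temperature before reaction start.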
CHX counter: Cycloheximide Counterscreen for Small Molecule Inhibitors of Shiga Toxin. cell reporter, cycloheximide protein synthesis inhibition counterscreen. actives 12% (n = 300,000). max response, %; in the data active = max response mostly above about 13%, no sharp cut-off; inactive = mostly below about 14%; also: read at 38.3 µM for the half of the compounds with a filed dose; 0% is about no effect
Shiga toxin inh: A qHTS for Small Molecule Inhibitors of Shiga Toxin; Vero cells, Shiga toxin protein synthesis inhibition reporter; inhibition, % at 38.7 µM; actives 9.2% (n = 290,000); in the data active = inhibition mostly above about 28%, no sharp cut-off; inactive = mostly below about 43%; also: 0% is about no effect
TbPYK inhibitor: qHTS of Trypanosoma Brucei Inhibitors | Potency, µM (titrated, usually from 76.8 µM), without a hit: at the highest dose activity, negative = inhibition, most hits filed as inhibitors | actives 0.12% (n = 410,000) | TbPYK enzyme, Kinase-Glo Plus ATP luminescence, 45 min | pyruvate kinase (Trypanosoma brucei), Q57TT1; also: potency is read from the fitted curve at half-maximal effect; % is scaled to controls: 0 for no effect and ±100 for the full control effect; nearly all actives have a fitted effect of over 50% in size
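T. brucei PYK with substrate was exposed to pin-transferred compounds across a concentration series, then started with 130 uM ADP (final). After 45 min at room temperature, Kinase-Glo Plus luminescence was read, normalized and curve-fitted.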
LmPK inhibitor: qHTS Assay for Inhibitors of Leishmania Mexicana Pyruvate Kinase (LmPK); Q27686; purified LmPK, Kinase-Glo ATP luminescence, 1 h; Potency, µM (series often up to 57.5 µM), for the others: at the top dose activity change, negative = inhibition, most hits filed as inhibitors; actives 0.37% (n = 290,000); also: potency is read from the fitted curve at half-maximal effect; % is scaled to controls: 0 for no effect and ±100 for the full control effect
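Pyruvate kinase activity monitored as ATP production (luciferase luminescence). Conditions: 0.1 nM enzyme, 0.5 mM PEP, 0.1 mM ADP, 1 h, RT; normalized against uninhibited and no-enzyme wells.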
* = called active by the depositor; ? = inconclusive; / = no result given. This is one part of a sample in which hits are shown more often than they occur. Unless noted, calls follow the shape of the dose curve; as a rule, active = well fitted curve in the direction sought with a large enough effect; inconclusive = small, poorly fitted or top-dose-only effect, or another doubt; inactive = no such curve, though single readings can be large; an effect the other way counts as inactive or inconclusive.

SMILES	Giardia FBPA inh	Sm TGR inh	CHX counter	Shiga toxin inh	TbPYK inhibitor	LmPK inhibitor
COc1ccccc1CNC(=O)C1COc2ccccc2O1 (configuration not stated)	10%	-6%	30*	43*	2%	7%
COc1ccc(-c2csc(NC(=O)c3ccccc3F)n2)cc1	14%	15%	15*	/	5%	1%
O=C(N/N=C/c1sc(=O)[nH]c1-[n+]1ccc2ccccc2c1)c1ccccc1[O-]	/	-5%	27*	48*	3%	-6%
COc1ccc(C(C)(O)c2nc(-c3ccoc3)cs2)cc1 (configuration not stated)	/	/	/	/	0%	/
CC(NC(=O)C1CCN(C(=O)N2CCOc3ccc(Cl)cc32)CC1)c1ccccc1 (configuration not stated)	/	8%	/	/	-14%	/
COc1cccc(C(=O)O/N=C(\N)c2ccncc2)c1OC	1%	0%	35*	27*	4%	-11%
O=C(NCc1ccccc1)C1c2ccccc2OCC(=O)N1Cc1ccc2c(c1)OCO2 (configuration not stated)	/	/	/	/	3%	/
COc1ccc(NC(=O)Cn2cc(C(=O)C3CCCCC3)c3ccccc32)cc1	/	-1%	/	/	-1%	/
CC(=O)OCC1=C(C(=O)O)N2C(=O)[C@@H](NC(=O)Cc3ccccc3)[C@H]2SC1	/	/	/	/	-2%	/
O=C(NCc1ccccc1)c1cc(C2CCCCN2S(=O)(=O)c2cccc3cccnc23)on1 (configuration not stated)	/	/	/	/	0%	/
Cc1ccc(NC(=O)CS(=O)c2ccccc2N)c(C)c1 (configuration not stated)	/	-3%	38*	35	-5%	-3%
COc1ccc(-n2nnnc2SCc2nc3ccccc3s2)cc1	-1%	1%	68*	99*	?	5%
COc1cc(NC(=O)NC2Cc3ccccc3C2)cc(OC)c1	-3%	-2%	20*	53*	3%	-1%
Cc1ccnc(NC(=O)c2ccc3c(c2)C(=O)N(CC2CCCO2)C3=O)c1 (configuration not stated)	6%	/	24*	62*	0%	-24%
COC(=O)c1ccc(N2C(=O)CC(N3CCN(C(=O)c4ccco4)CC3)C2=O)cc1 (configuration not stated)	8%	?	4	-3	-6%	1%
CCOC(=O)c1cccc(-c2c(-c3ccccc3)ncc3cc(OC)c(OC)cc23)c1	/	-3%	/	/	-23%	/
CCCCC(=O)N1CCN(c2nc(-c3ccc(F)cc3)cs2)CC1	-15%	-15%	7	10	5%	-1%
CC(=NC1CCCCC1)C1=C(O)c2ccccc2C1=O	?	0%	46*	50	1%	2%
Cc1snc2sc(C(=O)c3ccc(Br)cc3)c(N)c12	-1%	-10%	27*	28	-4%	5%
O=C(NCCc1ccc(Cl)cc1)c1ccc(CS(=O)Cc2ccc(Cl)cc2)o1 (configuration not stated)	8%	-21%	-1	11	0%	-3%
NC(=O)c1ccccc1NC(=O)COc1ccc(Cl)cc1	2%	4%	29*	90*	4%	-3%
O=[N+]([O-])c1ccc(NN=Cc2cccc3ccccc23)nc1	/	/	/	/	-8%	/
COc1ccc([C@@H]2[C@@H]3C(=O)N(C(C)(C)C)C(=O)[C@@H]3[C@]3(CC(C)C)C(=O)N(c4ccccc4)C(=O)N23)cc1	5%	-11%	16*	26	0%	1%
COCCn1c(CCC(=O)O)ccc1-c1cccs1	9%	14µM*	-1	9	1%	-2%
COc1ccc(S(=O)(=O)N2CCCCCC2)cc1NC(=O)CN1C(=O)NC(C)(c2ccccc2)C1=O (configuration not stated)	/	35µM*	/	/	0%	/
